Assay results as given in PubChem BioAssay (NCATS).
Inconclusive results are not listed. Entries that show only a call come without a potency. Activity calls are given as the source filed them. Calls follow the shape of the dose curve; as a rule, active = well fitted curve in the direction sought with a large enough effect; inconclusive = small, poorly fitted or top-dose-only effect, or another doubt; inactive = no such curve, though single readings can be large; an effect the other way counts as inactive or inconclusive.

target: Cytochrome P450 3A4 (Homo sapiens) (UniProt P08684); test: qHTS Assay for Inhibitors and Substrates of Cytochrome P450 3A4 (AID 884); details: recombinant CYP3A4, Luciferin-PPXE luminescence; series mostly up to 57.1 µM; also: potency is read from the fitted curve at half-maximal effect; nearly all actives have a fitted effect of over 50% in size
Sequence (P08684 whole entry, looked up): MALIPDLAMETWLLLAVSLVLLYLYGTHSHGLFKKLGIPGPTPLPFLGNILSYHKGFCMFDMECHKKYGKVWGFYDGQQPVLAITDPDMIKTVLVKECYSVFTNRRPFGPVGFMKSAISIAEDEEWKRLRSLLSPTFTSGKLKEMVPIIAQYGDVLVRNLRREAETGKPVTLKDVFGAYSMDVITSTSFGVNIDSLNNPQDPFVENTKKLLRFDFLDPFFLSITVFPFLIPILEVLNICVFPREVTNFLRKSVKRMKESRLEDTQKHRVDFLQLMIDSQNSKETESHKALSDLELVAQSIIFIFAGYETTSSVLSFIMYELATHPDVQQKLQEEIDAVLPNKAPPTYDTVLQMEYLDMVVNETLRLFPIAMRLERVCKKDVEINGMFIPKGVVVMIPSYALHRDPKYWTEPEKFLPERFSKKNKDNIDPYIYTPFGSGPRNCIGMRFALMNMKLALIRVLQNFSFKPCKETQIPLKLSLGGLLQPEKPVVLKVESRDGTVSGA
In short: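 Luminescent readout of luciferin produced by CYP3A4 (20 nM) dealkylation of Luciferin-PPXE, 25 uM (its KM). NADPH-driven reaction ran 60 min at RT after 10 min compound preincubation; data scaled to 57 uM ketoconazole as 100% inhibition.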

| Structure (SMILES) | Potency |
| --- | --- |
| C=C(CC1(CNP(=O)(c2ccccc2)c2ccccc2)CC1)c1ccccc1 | 3.98 µM (active) |
| COC(=O)[C@@]1(Cc2ccc(F)cc2)[C@H]2c3cc(C(=O)N(C)C)[nH]c3C[C@H]2CN1C(=O)c1ccccc1 | 0.631 µM (active) |
| COC(=O)[C@@H]1C[C@@]1(C)[C@@H](NP(=O)(c1ccccc1)c1ccccc1)c1ccccc1 | 7.94 µM (active) |
| CCCC/C=C/[C@@H](NP(=O)(c1ccccc1)c1ccccc1)c1ccccc1OC | 6.31 µM (active) |
| C=C[C@@H]1C[C@@]1(C)[C@@H](NP(=O)(c1ccccc1)c1ccccc1)c1ccccc1 | 10 µM (active) |
| CCCc1cc2c(n1Cc1cccc(Cl)c1)C(C)C1CN(C(=O)c3ccccc3)C(C)(C(=O)OC)C21 (stereo not drawn) | 5.01 µM (active) |
| CCCC/C(C)=C/[C@@H](NP(=O)(c1ccccc1)c1ccccc1)c1ccccc1 | 2.51 µM (active) |
| CCCc1cc2c(n1Cc1ccc(C)cc1)C(C)C1CN(C(=O)c3ccccc3)C(C)(C(=O)OC)C21 (stereo not drawn) | 3.16 µM (active) |

target: Cytochrome P450 3A4 (Homo sapiens) (UniProt P08684); test: qHTS Assay for Activators of Cytochrome P450 3A4 (AID 885); details: recombinant CYP3A4, Luciferin-PPXE luminescence, 60 min; series mostly up to 57.1 µM; also: nearly all actives have a fitted effect of over 65% in size
In short: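 Human CYP3A4 dealkylates Luciferin-PPXE to luciferin, which luciferase detection converts to light. Substrate was at its KM (25uM), buffer 200mM KPO4, reaction 60 min at RT.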

| Structure (SMILES) | Potency |
| --- | --- |
| C[C@@]1([C@@H](NP(=O)(c2ccccc2)c2ccccc2)c2ccccc2)C[C@H]1CCO | inactive |
| O=P(N[C@@H](c1ccccc1)[C@@H]1C[C@H]1CO)(c1ccccc1)c1ccccc1 | inactive |
| C=C(CC1(CNP(=O)(c2ccccc2)c2ccccc2)CC1)c1ccccc1 | inactive |
| COC(=O)[C@@]1(Cc2ccc(F)cc2)[C@H]2c3cc(C(=O)N(C)C)[nH]c3C[C@H]2CN1C(=O)c1ccccc1 | inactive |
| COC(=O)[C@@H]1C[C@@]1(C)[C@@H](NP(=O)(c1ccccc1)c1ccccc1)c1ccccc1 | inactive |
| CCCC/C=C/[C@@H](NP(=O)(c1ccccc1)c1ccccc1)c1ccccc1OC | inactive |
| COC(=O)[C@]1(C)C[C@H]1[C@H](NP(=O)(c1ccccc1)c1ccccc1)c1ccccc1 | inactive |
| C=C[C@@H]1C[C@@]1(C)[C@@H](NP(=O)(c1ccccc1)c1ccccc1)c1ccccc1 | inactive |
| CCCc1cc2c(n1Cc1cccc(Cl)c1)C(C)C1CN(C(=O)c3ccccc3)C(C)(C(=O)OC)C21 (stereo not drawn) | inactive |
| CCCC/C(C)=C/[C@@H](NP(=O)(c1ccccc1)c1ccccc1)c1ccccc1 | inactive |
| CCCc1cc2c(n1Cc1ccc(C)cc1)C(C)C1CN(C(=O)c3ccccc3)C(C)(C(=O)OC)C21 (stereo not drawn) | inactive |
| C=C(CC1(C(C)NP(=O)(c2ccccc2)c2ccccc2)CC1)c1ccccc1 (stereo not drawn) | inactive |

target: Cytochrome P450 2D6 (Homo sapiens) (UniProt P10635); test: qHTS Assay for Inhibitors and Substrates of Cytochrome P450 2D6 (AID 891); details: recombinant CYP2D6, luciferin-ME EGE luminescence; series mostly up to 57.1 µM;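 also: luciferin methyl ether substrate demethylated by CYP2D6 with NADPH regeneration; nearly all actives have a fitted effect of over 60% in size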
Sequence (P10635 whole entry, looked up): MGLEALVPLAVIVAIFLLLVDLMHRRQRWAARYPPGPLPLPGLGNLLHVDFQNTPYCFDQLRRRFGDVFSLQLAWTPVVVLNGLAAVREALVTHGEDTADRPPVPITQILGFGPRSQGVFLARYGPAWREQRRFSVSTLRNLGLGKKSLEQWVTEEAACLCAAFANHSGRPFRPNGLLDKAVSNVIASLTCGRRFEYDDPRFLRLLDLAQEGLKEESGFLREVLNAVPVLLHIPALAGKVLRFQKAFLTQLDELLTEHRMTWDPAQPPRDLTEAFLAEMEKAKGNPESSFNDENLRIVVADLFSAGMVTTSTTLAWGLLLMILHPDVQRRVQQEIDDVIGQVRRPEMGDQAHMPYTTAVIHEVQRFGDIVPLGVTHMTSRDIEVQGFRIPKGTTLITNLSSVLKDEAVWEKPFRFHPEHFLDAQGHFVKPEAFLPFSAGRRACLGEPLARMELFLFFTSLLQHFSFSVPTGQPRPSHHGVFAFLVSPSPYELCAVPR
In short: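 Luminescent read-out of luciferin formed by 5 nM human CYP2D6 demethylating 30 uM Luciferin-ME EGE (Km level) over 60 min at room temperature after NADPH regeneration addition. Data normalized to full inhibition by 1.43 uM quinidine.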

| Structure (SMILES) | Potency |
| --- | --- |
| CCN1C[C@@]2(COC)[C@H](O)C[C@H](OC)[C@@]34[C@@H]5C[C@@]6(O)[C@H](OC(=O)c7ccccc7)[C@H]5[C@@](OC(C)=O)([C@H]([C@@H](OC)[C@H]23)[C@H]14)[C@H](O)[C@@H]6OC | inactive |
| C[C@@H]1O[C@H](O[C@H]2C[C@@H](O)[C@]3(CO)[C@H]4[C@H](O)C[C@]5(C)[C@@H](C6=CC(=O)OC6)CC[C@@]5(O)[C@H]4CC[C@]3(O)C2)[C@@H](O)[C@H](O)[C@H]1O | inactive |
| CCCC[C@@H]1C[C@H]1C(NP(=O)(c1ccccc1)c1ccccc1)c1ccc(Cl)cc1 (stereo partly drawn) | inactive |

target: Cytochrome P450 2C19 (Homo sapiens) (UniProt P33261); test: qHTS Assay for Inhibitors and Substrates of Cytochrome P450 2C19 (AID 899); details: recombinant CYP2C19, luciferin-H EGE luminescence; series mostly up to 57.1 µM; also: nearly all actives have a fitted effect of over 60% in size; also: potency is read from the fitted curve at half-maximal effect
Sequence (P33261 whole entry, looked up): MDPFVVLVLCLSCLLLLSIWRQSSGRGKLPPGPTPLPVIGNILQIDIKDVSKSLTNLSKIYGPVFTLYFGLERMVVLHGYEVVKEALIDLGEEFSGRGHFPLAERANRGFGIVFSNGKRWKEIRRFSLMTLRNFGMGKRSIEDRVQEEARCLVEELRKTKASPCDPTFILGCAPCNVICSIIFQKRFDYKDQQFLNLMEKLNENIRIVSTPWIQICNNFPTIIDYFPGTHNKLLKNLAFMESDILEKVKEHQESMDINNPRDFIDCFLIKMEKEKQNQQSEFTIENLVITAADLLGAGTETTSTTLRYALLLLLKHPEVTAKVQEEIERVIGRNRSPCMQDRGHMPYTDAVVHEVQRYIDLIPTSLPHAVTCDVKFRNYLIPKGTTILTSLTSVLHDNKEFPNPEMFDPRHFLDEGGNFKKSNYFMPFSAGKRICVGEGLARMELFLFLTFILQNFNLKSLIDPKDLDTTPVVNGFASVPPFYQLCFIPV
In short: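 5 nM human CYP2C19 with 10uM Luciferin-H EGE (at KM) in 50mM KPO4, compound preincubated 10 min at 37C, then NADPH regeneration for 60 min at 37C. Luciferin read by luminescence after detection reagent; normalized to 57uM ketoconazole as full inhibition.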

| Structure (SMILES) | Potency |
| --- | --- |
| CCN1C[C@@]2(COC)[C@H](O)C[C@H](OC)[C@@]34[C@@H]5C[C@@]6(O)[C@H](OC(=O)c7ccccc7)[C@H]5[C@@](OC(C)=O)([C@H]([C@@H](OC)[C@H]23)[C@H]14)[C@H](O)[C@@H]6OC | inactive |
| C[C@@H]1O[C@H](O[C@H]2C[C@@H](O)[C@]3(CO)[C@H]4[C@H](O)C[C@]5(C)[C@@H](C6=CC(=O)OC6)CC[C@@]5(O)[C@H]4CC[C@]3(O)C2)[C@@H](O)[C@H](O)[C@H]1O | inactive |
| COc1ccc2c(c1OC)C(=O)O[C@@H]2[C@H]1c2cc3c(cc2CCN1C)OCO3 | 3.16 µM (active) |

tested on: not listed separately; test: Confirmation and Secondary Assay for Modulators of Hemoglobin Beta Chain Splicing at IVS2 654 locus (AID 910); details: HeLa EGFP-654 splicing reporter, GFP fluorescence, 48 h; series mostly up to 46.1 µM;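 also: HeLa cells stably carrying EGFP split by mutant beta-globin IVS2-654 intron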
In short: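 HeLa cells stably expressing EGFP interrupted by β-globin IVS2-654 intron, seeded overnight in Opti-MEM/2% FCS, then treated 2 days at 37 °C. Restored splicing read as total peak GFP intensity per well by laser scanning cytometry (488 nm excitation, 500–520 nm emission); 500 nM antisense PNA as control.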

| Structure (SMILES) | Potency |
| --- | --- |
| C=CCN1CC[C@]23c4c5ccc(O)c4OC2C(=O)CC[C@]3(O)C1C5 (stereo partly drawn) | inactive |
| C[C@H]1O[C@H](O[C@H]2[C@H](O)[C@@H](O)[C@@H](O)[C@H](O)[C@@H]2O)[C@@H](N)C[C@@H]1NC(=N)C(=O)O | inactive |
| OCC1OC(n2cnc3cc(Cl)c(Cl)cc32)C(O)C1O (stereo not drawn) | inactive |
| COc1ccc(C(=O)O)cc1OC | inactive |

tested on: not listed separately; test: Confirmation and Secondary Assay for Modulators of Hemoglobin Beta Chain Splicing at IVS2 705 locus (AID 930); details: HeLa EGFP-705 splicing reporter, GFP fluorescence, 48 h; series mostly up to 46.1 µM;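 also: HeLa cells stably expressing the EGFP-705 splicing reporter; GFP fluorescence per well restored by corrected splicing of the IVS2-705 intron in EGFP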
In short: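 First, HeLa EGFP-705 cells are seeded at 500/well in Optimem with 2% FCS and left overnight. Next, compound or DMSO is added for 2 days. Finally wells are laser-scanned and total peak GFP intensity scored.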

| Structure (SMILES) | outcome |
| --- | --- |
| C=CCN1CC[C@]23c4c5ccc(O)c4OC2C(=O)CC[C@]3(O)C1C5 (stereo partly drawn) | inactive |
| C[C@H]1O[C@H](O[C@H]2[C@H](O)[C@@H](O)[C@@H](O)[C@H](O)[C@@H]2O)[C@@H](N)C[C@@H]1NC(=N)C(=O)O | inactive |
| OCC1OC(n2cnc3cc(Cl)c(Cl)cc32)C(O)C1O (stereo not drawn) | inactive |
| COc1ccc(C(=O)O)cc1OC | inactive |

target: Ubiquitin carboxyl-terminal hydrolase 1 (Homo sapiens) (UniProt O94782); test: Inhibitors of USP1/UAF1: Pilot qHTS (AID 504865); details: purified USP1/UAF1, Ub-rhodamine cleavage fluorescence; series mostly up to 114 µM;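 also: rhodamine fluorescence freed from ubiquitin-rhodamine substrate followed over time; top concentration of the series differs between compounds; nearly all actives have a fitted effect of over 35% in size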
Sequence (O94782 whole entry, looked up): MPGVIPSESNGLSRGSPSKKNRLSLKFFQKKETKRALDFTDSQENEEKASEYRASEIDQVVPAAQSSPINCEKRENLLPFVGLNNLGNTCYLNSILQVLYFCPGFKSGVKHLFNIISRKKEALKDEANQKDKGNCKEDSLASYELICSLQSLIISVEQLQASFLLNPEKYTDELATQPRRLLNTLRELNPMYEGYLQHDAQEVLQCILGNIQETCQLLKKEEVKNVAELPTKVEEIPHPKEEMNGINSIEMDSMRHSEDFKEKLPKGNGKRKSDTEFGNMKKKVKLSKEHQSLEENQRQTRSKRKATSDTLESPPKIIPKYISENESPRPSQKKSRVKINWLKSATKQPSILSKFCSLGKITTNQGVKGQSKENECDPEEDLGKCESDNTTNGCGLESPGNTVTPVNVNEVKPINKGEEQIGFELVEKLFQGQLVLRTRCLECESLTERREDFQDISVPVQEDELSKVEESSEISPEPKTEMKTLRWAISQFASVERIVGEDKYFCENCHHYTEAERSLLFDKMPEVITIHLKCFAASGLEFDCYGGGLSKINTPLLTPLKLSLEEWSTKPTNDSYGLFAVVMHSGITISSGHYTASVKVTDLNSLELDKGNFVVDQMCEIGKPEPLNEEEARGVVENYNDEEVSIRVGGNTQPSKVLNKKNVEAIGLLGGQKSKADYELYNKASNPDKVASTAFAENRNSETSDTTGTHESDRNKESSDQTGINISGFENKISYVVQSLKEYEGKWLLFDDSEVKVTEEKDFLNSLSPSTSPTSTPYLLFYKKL
In short: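 USP1/UAF1 complex at 1 nM preincubated 15 min at room temperature with compound, then Ub-Rho substrate added at 150 nM final. Fluorescence (480/540 nm) read kinetically in 50 mM HEPES pH 7.8, 0.5 mM EDTA, 1 mM TCEP, 0.1 mg/ml BSA, 0.01% Tween-20.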

| Structure (SMILES) | Potency |
| --- | --- |
| C=CCN1CC[C@]23c4c5ccc(O)c4OC2C(=O)CC[C@]3(O)C1C5 (stereo partly drawn) | inactive |
| C[C@H]1O[C@H](O[C@H]2[C@H](O)[C@@H](O)[C@@H](O)[C@H](O)[C@@H]2O)[C@@H](N)C[C@@H]1NC(=N)C(=O)O | inactive |
| OCC1OC(n2cnc3cc(Cl)c(Cl)cc32)C(O)C1O (stereo not drawn) | inactive |
| COc1ccc(C(=O)O)cc1OC | inactive |
